{"source": "PubChem BioAssay AID434982", "about": "(The Scripps Research Institute Molecular Screening Center, 2010)", "note": "Hit rate of the full screen: of about 15,000 compounds, about 60 (0.4%) were called active. The entries come from a sample that favours actives as a whole. A number with no mark means an inactive call. No stated cut-off is given here; in the data, active means activation above about 2.2%; inactive means the rest."}
{"test": "agonists of NOTCH signaling (AID 434982)", "conditions": "NOTCH signaling luciferase reporter cells, luminescence; at 2.5 µM; active compounds read high"}
{"molecule": "Cn1nccc1NC(=O)CC(CC(=O)O)c1ccccc1", "note": "(centres undefined)", "activation": "0.57%"}
{"molecule": "O=C(Sc1ccccc1)c1ccc(C(F)(F)F)cc1", "activation": "-0.46%"}
{"molecule": "Cc1cc(/C(N)=N/OC(=O)c2cccs2)c(-c2ccccc2)o1", "activation": "2.72% (active)"}
{"molecule": "Clc1ccc(C2=NN(Cc3ccccc3)CC2)s1", "activation": "0.29%"}
{"molecule": "Cn1cnc([N+](=O)[O-])c1N1CCN(C(c2ccccc2)c2ccccc2)CC1", "activation": "-0.25%"}
{"molecule": "Cc1cc(-c2nc(C(=O)NN3CCCCC3)cs2)no1", "activation": "-0.7%"}
{"molecule": "CCCC1NC(=O)NC(C)=C1C(=O)OCC", "note": "(centres undefined)", "activation": "-0.61%"}
{"molecule": "N#Cc1c(-c2cccs2)cc(-c2cccs2)nc1N", "activation": "-0.55%"}
{"molecule": "c1ccc(-c2nsc(N3CCNCC3)n2)cc1", "activation": "0.94%"}
{"molecule": "CCSC(=O)NCc1ccccc1", "activation": "-0.05%"}
{"molecule": "CS(=O)(=O)/N=C(\\N)c1ccncc1", "activation": "-1.1%"}
{"molecule": "NNC(=O)c1csc(-c2ccc(C(F)(F)F)cn2)n1", "activation": "-0.19%"}
{"molecule": "CC1(C)C2CC[C@](C)(C2)C1NC(=O)c1c(Cl)cccc1Cl", "note": "(some centres undefined)", "activation": "-0.41%"}
{"molecule": "O=c1[nH]c2ccccc2c(=O)n1CCSc1ccc(Cl)cc1", "activation": "-0.73%"}
{"molecule": "COC(=O)c1sc(SC)c(-c2ccn[nH]2)c1C", "activation": "0.4%"}
{"molecule": "CCOC(=O)Cc1cnc(NN=C2C3CC4CC(C3)CC2C4)s1", "activation": "-0.83%"}
{"molecule": "CS(=O)(=O)c1csc(C(=O)NCc2cccnc2)c1Cl", "activation": "-0.31%"}
{"molecule": "O=C(Nc1ccccc1N1CCOCC1)NC1CCN(C(=O)OCc2ccccc2)CC1", "activation": "-0.87%"}
{"molecule": "CCOC(=O)COc1cccc2c(C)cc(=O)oc12", "activation": "-0.24%"}
{"molecule": "CCOC(=O)CC(=O)CSc1nnc(N)s1", "activation": "0%"}
{"molecule": "O=S(=O)(Oc1ccc(Cl)c(Cl)c1)c1c(Cl)sc(Cl)c1Br", "activation": "-0.59%"}
{"molecule": "O=S(=O)(Oc1ncccc1C(F)(F)F)c1cccc(F)c1", "activation": "-0.36%"}
{"molecule": "CNC(=S)NNC(=O)c1cc(C)on1", "activation": "-0.11%"}
{"molecule": "Cn1/c(=N\\N=C2CCCCC2)sc2ccccc21", "activation": "0.03%"}
{"molecule": "COc1ccc(CCNC(=O)c2ccccc2-c2ccccc2C(=O)O)cc1OC", "activation": "-0.75%"}
{"molecule": "O=C1C(Nc2ccccc2)=CC(c2ccc([N+](=O)[O-])cc2)N1c1ccccc1", "note": "(centres undefined)", "activation": "-0.41%"}
{"molecule": "O=C(N/N=C/c1cccs1)C(=O)Nc1ccc(Cl)c(Cl)c1", "activation": "-0.5%"}
{"molecule": "O=C(Nc1cccnc1Oc1ncnc2cc(Cl)ccc12)c1ccc(F)cc1", "activation": "-5.46%"}
{"molecule": "O=C(NC(=O)C1CCN(c2ncccc2[N+](=O)[O-])CC1)Nc1ccc(Cl)cc1", "activation": "0.44%"}
{"molecule": "CC(=O)Nc1cccc([N+](=O)[O-])c1", "activation": "6.11% (active)"}
{"molecule": "Cn1cnc(S(=O)(=O)Nc2ccc3[nH]ccc3c2)c1", "activation": "-0.46%"}
{"molecule": "N#CC1(C#N)C(c2ccc(Cl)c(Cl)c2)C1(C#N)C#N", "activation": "-0.6%"}
{"molecule": "O=C(O)CC1(CC(=O)Nc2ccc(N3CCCCC3)cc2)CCCCC1", "activation": "-0.6%"}
{"molecule": "O=C1C=C(c2ccccc2)CN(C2CCCCC2)C1=O", "activation": "-1.07%"}
{"molecule": "COc1cccc(/C=C2\\SC(=S)C(N)C2=O)c1OC", "note": "(centres undefined)", "activation": "0.34%"}
{"molecule": "CC(=O)NC12CC3(C)CC(C)(CC(C)(C3)C1)C2", "activation": "1.34%"}
{"molecule": "O/N=C/c1ccc(F)c(Cl)c1", "activation": "0.44%"}
{"molecule": "Cc1ccc(NC(C(=O)O)c2ccccc2)cc1", "note": "(centres undefined)", "activation": "-0.61%"}
{"molecule": "CCOC(=O)C(=CNc1cc(C(F)(F)F)ccc1NCc1ccccc1)C(=O)OCC", "activation": "-0.25%"}
